Test results from PubChem BioAssay AID1929 (Vanderbilt High Throughput Screening Facility, 2009).
Activity calls are given as the source filed them. No rule for the calls is given here.

target: Muscarinic acetylcholine receptor M3 (Homo sapiens) (UniProt P20309); test: ACh potency shift at human M3 – cell-based, analogs, calcium, selectivity assay for M4 PAM project, SAR follow-up (AID 1929); conditions: hM3 cells, ACh CRC fold-shift, calcium mobilization; with ACh 0.1 µM; with compound at fixed dose
Sequence (P20309 whole entry, looked up): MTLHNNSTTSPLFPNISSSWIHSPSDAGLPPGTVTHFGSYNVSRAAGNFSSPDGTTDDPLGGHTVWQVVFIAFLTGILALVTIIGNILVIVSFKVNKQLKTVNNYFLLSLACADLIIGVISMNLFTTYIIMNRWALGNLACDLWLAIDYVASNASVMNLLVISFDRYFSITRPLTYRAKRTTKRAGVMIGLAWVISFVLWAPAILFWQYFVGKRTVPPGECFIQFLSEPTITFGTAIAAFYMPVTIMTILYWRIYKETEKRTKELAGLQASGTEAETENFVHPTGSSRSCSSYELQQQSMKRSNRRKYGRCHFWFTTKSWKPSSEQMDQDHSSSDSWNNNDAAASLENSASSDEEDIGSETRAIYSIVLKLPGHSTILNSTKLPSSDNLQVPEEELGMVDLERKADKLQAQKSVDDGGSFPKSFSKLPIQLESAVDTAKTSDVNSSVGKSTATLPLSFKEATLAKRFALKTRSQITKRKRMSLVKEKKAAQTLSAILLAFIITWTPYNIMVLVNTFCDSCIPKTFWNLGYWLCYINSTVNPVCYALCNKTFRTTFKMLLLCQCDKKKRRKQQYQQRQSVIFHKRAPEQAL

ACh response, % max, inactive:
COc1ccc(CNC(=O)c2sc3nc(OCc4ccncc4)cc(C)c3c2N)cc1 90.1
Cc1cc(OCc2ccncc2)nc2sc(C(=O)NCc3cc(F)ccc3F)c(N)c12 96.3
Cc1cc(OCCN2CCOCC2)nc2sc(C(=O)NC(C)(C)C)c(N)c12 96.8
Cc1cc(OCc2ccncc2)nc2sc(C(=O)NCc3cccc(F)c3F)c(N)c12 94.7
